Assay [1] can be described thus: P-glycoprotein substrates identified in KB-8-5-11 adenocarcinoma cell line, qHTS therapeutic library screen (AID 1346987). Further: nearly all actives have a fitted effect of over 65% in size. Further: potency means the concentration at half of the fitted maximal effect. On activity change, negative = cytotoxicity: series mostly up to about 44 µM. The procedure, abridged:
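Compounds are pinned in dose-response onto KB-8-5-11 cells (500 cells/well, colchicine-free medium) and left 72 h at 37 degree C. CellTiter-Glo luminescence then yields AC50 values.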

A short description of assay [2]: qHTS assay for small molecule antagonists of the retinoid-related orphan receptor gamma (ROR-gamma) signaling pathway - cell viability counter screen (AID 720652; active means well fitted curve in the direction sought with a large enough effect in the repeat runs; an effect the other way counts as inactive or inconclusive;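 further: series mostly up to about 92 µM; compound exposure lasted 16 hr before ATP read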). The gist of the method: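 Cytotoxicity counter screen: intracellular ATP (CellTiter-Glo luminescence) measured in the doxycycline-induced CHO RORE-luciferase reporter line after 16 hr compound exposure at 37 C, 5% CO2.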

Assay [3] is described as follows: qHTS assay for small molecule agonists of the antioxidant response element (ARE) signaling pathway measured by Nrf2-dependant transcriptional activity - cell viability counter screen (AID 720653; active means well fitted curve in the direction sought with a large enough effect in the repeat runs; an effect the other way counts as inactive or inconclusive). The settings on record: ARE-bla HepG2 viability, CellTiter-Glo ATP luminescence, 16 h; stronger effect = lower value. The procedure, abridged: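 ARE-bla HepG2 cells treated with compounds for 16 h at 37C; this counter screen measures viability as intracellular ATP by CellTiter-Glo luminescence after 30 min at room temperature.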

Assay [4] can be described thus: qHTS Assay for Identifying Gametocytocidal Compounds (AID 743244). Further: potency means the concentration at half of the fitted maximal effect. The conditions noted are these: P. falciparum 3D7 stage III-V gametocytes, alamarBlue, 72 h; max response: stronger effect = lower value. The procedure, abridged: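 Stage III–V gametocytes of P. falciparum 3D7 were seeded at 20,000 cells/well onto pre-dispensed compounds. After 72 h, 37 °C, 5% CO2, alamarBlue was added for another 24 h.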

Assay [5] is described as follows: qHTS assay for cell viability of HEK293 cells (AID 743288). Further: nearly all actives have a fitted effect of over 50% in size. The settings on record: ATP luminescence (CellTiter-Glo), 18 h, stronger effect = lower value. The gist of the method: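 Readout is luciferase-coupled ATP content (CellTiter-Glo luminescence, 30 min room temperature) as a measure of metabolically competent cells. Parental HEK293 cells were plated 5 h or more before compound addition, then treated 18 h at 37 C.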

A short description of assay [6]: qHTS assay for cell viability of the p53RE-bla HCT-116 cell line (AID 743292). Further: nearly all actives have a fitted effect of over 55% in size. The gist of the method: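 ATP-based luminescence, 16 h compound exposure at 37 C, p53RE-bla HCT-116 cells at 4,000/well.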
Assay [7] is described as follows: NS1 protein of Zika virus - qHTS assay to identify small molecule inhibitors in human HEK 293 cells (AID 1347053). Further: nearly all actives have a fitted effect of over 55% in size. Further: potency means the concentration at half of the fitted maximal effect. The procedure, abridged: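 TR-FRET signal from two anti-ZIKV NS1 antibodies quantified NS1 in HEK 293 cells 24 h after MR766 infection at MOI = 0.5; compounds were added 1 h before virus. Uninfected cells and infected cells defined the NS1 normalization range.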

A short description of assay [8]: qHTS of pediatric cancer cell lines to identify multiple opportunities for drug repurposing: Primary screen for SJ-GBM2 cells (AID 1347091). The procedure, abridged: (§1)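 Viability measured as metabolically active cells via CellTiter-Glo luminescence following 48 hours of compound exposure, 11-point dilutions in confirmatory testing. 500-1,000 cells/well plated 5 hours before dosing; controls were DMSO and 2.3 µM bortezomib.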

Assay [9] in a line: qHTS of pediatric cancer cell lines to identify multiple opportunities for drug repurposing: Primary screen for A673 cells (AID 1347092). Further: nearly all actives have a fitted effect of over 45% in size. Further: potency means the concentration at half of the fitted maximal effect. The gist of the method: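 Cell viability of A673 measured by CellTiter-Glo ATP luminescence after 48 hours compound exposure. Dilution series spanned 0.78 nM to 46 µM (MIPE, 11-point) or 0.59 nM to 46 µM (NPC, 8-point); bortezomib 2.3 uM positive control.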

Assay [10] can be described thus: qHTS of pediatric cancer cell lines to identify multiple opportunities for drug repurposing: Primary screen for SK-N-SH cells (AID 1347098). Further: nearly all actives have a fitted effect of over 65% in size. Further: potency means the concentration at half of the fitted maximal effect. The procedure, abridged: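 Cells (500-1,000/well) rested 5 h, then received compounds for 48 h; metabolically active cells were measured by CellTiter-Glo luminescence. Final concentrations spanned up to 46 µM (MIPE, 11-point) or 0.59 nM-46 µM (NPC, 8-point) in primary screens, 11-point in follow-ups.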

Assay [11] can be described thus: qHTS of pediatric cancer cell lines to identify multiple opportunities for drug repurposing: Primary screen for Saos-2 cells (AID 1347097). Further: nearly all actives have a fitted effect of over 40% in size. Further: potency means the concentration at half of the fitted maximal effect. The gist of the method: (§2)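 Readout: CellTiter-Glo luminescence, 48 h treatment. Controls DMSO (neutral) and bortezomib 2.3 µM final (positive). Potency and efficacy taken from primary-screen concentration-response curves.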
Assay [12] is described as follows: qHTS of pediatric cancer cell lines to identify multiple opportunities for drug repurposing: Primary screen for NB1643 cells (AID 1347099). Further: nearly all actives have a fitted effect of over 50% in size. Further: potency means the concentration at half of the fitted maximal effect. The gist of the method:
as §2

Assay [13] in a line: qHTS of pediatric cancer cell lines to identify multiple opportunities for drug repurposing: Primary screen for TC32 cells (AID 1347089). Further: nearly all actives have a fitted effect of over 60% in size. The procedure, abridged: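 Luminescent ATP read-out (CellTiter-Glo) of metabolically active TC32 cells after 48 h exposure. Concentration-response curves came from 11-point (MIPE, 0.78 nM–46 µM) or 8-point (NPC, 0.59 nM–46 µM) primary titrations; follow-up used 11 points.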

The nature of assay [14]: qHTS of pediatric cancer cell lines to identify multiple opportunities for drug repurposing: Primary screen for DAOY cells (AID 1347090). Further: series mostly up to about 46 µM; nearly all actives have a fitted effect of over 55% in size. The gist of the method:
as §1

The nature of assay [15]: qHTS of pediatric cancer cell lines to identify multiple opportunities for drug repurposing: Primary screen for SK-N-MC cells (AID 1347093). Further: series mostly up to about 46 µM. The procedure, abridged: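 Metabolically active cells were quantified by ATP-dependent luminescence (CellTiter-Glo, 15 min at room temperature) following 48 h treatment. Cells had been plated at 500-1,000 per well and settled for 5 h beforehand.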

The nature of assay [16]: qHTS of pediatric cancer cell lines to identify multiple opportunities for drug repurposing: Primary screen for BT-37 cells (AID 1347094). Further: series mostly up to about 57 µM. The procedure, abridged:
as §2

Assay [17] is described as follows: qHTS of pediatric cancer cell lines to identify multiple opportunities for drug repurposing: Primary screen for NB-EBc1 cells (AID 1347095). The procedure, abridged:
as §2

Assay [18] is described as follows: qHTS of pediatric cancer cell lines to identify multiple opportunities for drug repurposing: Primary screen for U-2 OS cells (AID 1347096). Further: nearly all actives have a fitted effect of over 50% in size. The gist of the method:
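Viability after 48 h compound treatment at 37C, 500-1,000 cells/well, read as ATP luminescence with CellTiter-Glo. Primary screens used 11-point (MIPE, 0.78 nM-46 µM) or 8-point (NPC, 0.59 nM-46 µM) final concentrations; follow-up screens used 11-point dilutions.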

Records with an inconclusive call do not appear. Entries that show only a call come without a potency. Values without a mark were called inactive. Active and inactive are the calls of the source. Unless noted, the call rests on the fitted dose curve; in most records, active means well fitted curve in the direction sought with a large enough effect; inconclusive means small, poorly fitted or top-dose-only effect, or another doubt; inactive means no such curve, though single readings can be large; an effect the other way counts as inactive or inconclusive. Where a SMILES comes first, the peptide text is derived from it. [ ]: non-standard residue; d: D form. ξ: configuration not given here. ξLac(3-iPr) = CC(C)CC(O)C(=O)O; NMeV = CN[CH](C(=O)O)C(C)C; βAla = NCCC(=O)O

As to `CC(C)CC1OC(=O)C2CCCN2C(=O)CCNC(=O)C(Cc2ccccc2)NC(=O)C(C(C)C)N(C)C(=O)C(C(C)C)N(C)C1=O` (stereo not given) (cyclo([ξLac(3-iPr)][NMeV][NMeV]F[βAla]P); configuration not given here), the Potency result in [1] is “inactive”.

Turning to `Cc1cccc(C)c1-n1c(=O)c2cnc(Nc3ccc(N4CCN(C)CC4)cc3)nc2n2c3ccccc3nc12`, in assay [1], the Potency was 0.92 µM (active).

On to `CS(=O)(=O)N(CC(=O)NCC1CC1)c1cc(C(F)(F)F)ccc1Cl`, for which the Potency entry in assay [1] was “inactive”.

On to `C[C@@H]1C(=O)OC[C@H]2C(C(=O)O)=C[C@@H]3CC(C)(C)C[C@]312`, for which the Potency result in assay [1] is “inactive”. On to `CNC(=S)NS(=O)(=O)c1cc(CCNC(=O)c2cc(Cl)ccc2OC)ccc1OC`, for which the Potency entry in [1] is “inactive”. As to `CCc1cc(CN2CC(C(=O)O)C2)sc1-c1noc(-c2ccc(Oc3ccccc3)cc2)n1`, in assay [1], the Potency result was “inactive”. Still for that read-out and setting: in the case of `C=C(C)C1CCC2(C(=O)O)CCC3(C(=O)O)C(CCC4C5(C)CCC(O)C(C)(C(=O)O)C5CCC43C)C12` (stereo not given) it was “inactive”. Take `CC[C@]1(O)CC2CN(CCc3c([nH]c4ccccc34)[C@@](C(=O)OC)(c3cc4c(cc3OC)N(C=O)[C@H]3[C@@](O)(C(=O)OC)[C@H](OC(C)=O)[C@]5(CC)C=CCN6CC[C@]43[C@@H]65)C2)C1` (stereo not given in full): the Potency in [1] is 2.27 µM (active).

Turning to `O=C(Cc1ccc(-c2ccccc2)cc1)NC1CCC1`, in assay [1], the Potency entry is “inactive”. Still for that read-out and setting: in the case of `COc1ccc(-c2cnc3ccc(NCc4ccc(S(N)(=O)=O)cc4)nn23)cc1OC` it was “inactive”; in that of `CC(C)C(C(=O)N(C)C(C)C(N)=O)N(C)C(=O)C1CCCN1C(=O)/C=C/C=C/C(O)C(C)O` (stereo not given), “inactive”; in that of `COc1cc(/C=C/CO)cc(OC)c1O[C@@H]1O[C@H](CO[C@@H]2O[C@H](CO)[C@@H](O)[C@H](O)[C@H]2O)[C@@H](O)[C@H](O)[C@H]1O`, “inactive”.

In the case of `C[C@@H]1O[C@@H](O[C@H]2[C@H](O[C@H]3[C@H](O[C@H]4CC[C@@]5(C)C(CC[C@]6(C)C5CC=C5[C@@H]7CC(C)(C)C[C@@H](O)[C@]7(C)CC[C@]56C)[C@@]4(C)CO)O[C@H](C(=O)O)[C@@H](O)[C@@H]3O)OC[C@H](O)[C@@H]2O)[C@H](O)[C@H](O)[C@H]1O` (stereo not given in full), the activity change, negative = cytotoxicity in assay [1] is 3.08% [at 9.29 µM].

`C[C@H]1Oc2cc(cnc2N)-c2c(nn(C)c2C#N)CN(C)C(=O)c2ccc(F)cc21`: in assay [1], the Potency entry is “inactive”. Still for that read-out and setting: for `Cc1noc(-c2ccc(-c3ccc(CC(=O)O)cc3)cc2)c1NC(=O)O[C@H](C)c1ccccc1` the value was “inactive”; for `COc1ccc(CC2NCCc3c2[nH]c2ccc(C)cc32)cc1OC` (stereo not given), “inactive”.

Take `Nc1nc2c(c(=O)[nH]1)C[C@@H](CCc1ccc(C(=O)N[C@@H](CCC(=O)O)C(=O)O)cc1)CN2`: the Potency in assay [1] was 0.058 µM (active). The same measure, in the same setting: in the case of `C/C=C/C=C/[C@@H]1O[C@](O)([C@H](CC)C(=O)NC/C=C/C=C(\C)[C@@H](OC)[C@@H](C)C2OC(/C=C/C=C/C=C(\C)C(=O)c3c(O)cc[nH]c3=O)[C@H](O)[C@@H]2O)[C@H](O)[C@H](O)C1(C)C` (stereo not given in full) it was “inactive”; in that of `COc1cc(/C=C/C(=O)OC[C@H]2O[C@@](CO)(O[C@H]3O[C@H](CO)[C@@H](O)[C@H](O)[C@H]3O)[C@@H](OC(=O)/C=C/c3ccc(O)c(OC)c3)[C@@H]2O)ccc1O`, “inactive”.

Consider `Cc1ccc(N)cc1O`, for which the compound was called inactive in assay [2], in assay [6] and in assay [8]. The max response in [3] was -11.4%; in [5], 3.99%. The Potency in assay [4] is 31.6 µM (active); in [7] it was 31.6 µM (active); in assay [9] it was 30.6 µM (active); in assay [10] it was 31.4 µM (active). In assay [1], the Potency entry was “inactive”. As for `C/C1=C\C[C@]2(C)C(=O)C(O)=C([C@H](C)CO)[C@H]2C/C=C(\C)[C@@H](O)CC/C(C)=C/CC1`, the Potency result in [1] was “inactive”. On to `C=C[C@H]1[C@H](O[C@@H]2O[C@H](CO)[C@@H](O)[C@H](O)[C@H]2O)OC=C(C(=O)OC)[C@H]1C[C@@H]1c2cc(O)c(O)cc2CCN1C(C)=O`, for which the Potency entry in [1] was “inactive”.

On to `Nc1ccccc1N`, for which the max response in [3] was 1.96%. For the same compound, the compound was called inactive in [6] and in assay [8]. The Potency result in [1] and in assay [7] was “inactive” each time. The Potency in assay [9] was 15.4 µM (active); in [11], 30.6 µM (active); in [12], 30.6 µM (active). Turning to `CC(O)c1cc(C(=O)N[C@@H](C)Cn2ccc(-c3ccc(C#N)c(Cl)c3)n2)n[nH]1` (stereo not given in full), in assay [1], the Potency result was “inactive”.

As to `CC(NC(=O)CCc1nc2ccccc2c(=O)[nH]1)c1ccccc1` (stereo not given), in assay [1], the Potency result was “inactive”. On the same count and under the same terms, in the case of `C=C1C(OC(=O)/C(C)=C\C)[C@@]23CCC4[C@@](C)(CCC[C@@]4(C)C(=O)O)C2CC[C@H]1C3OC(C)=O` (stereo not given in full) it was “inactive”. `CC(=O)OC1C[C@]2(C)C(O)CC(C)=C[C@H](OC(=O)c3ccc(O)cc3)C2[C@]1(O)C(C)C` (stereo not given in full): the Potency result in assay [1] was “inactive”. `CC(C)CCC[C@@H](C)[C@H]1CC[C@H]2[C@@H]3CC(=O)[C@H]4C[C@@H](O)CC[C@]4(C)[C@H]3CC[C@]12C`: the Potency result in [1] is “inactive”.

`COc1ccc(C2(O)CCC(N3CC[C@@H](NC(=O)CNC(=O)c4cccc(C(F)(F)F)c4)C3)CC2)cn1` (stereo not given in full): the Potency result in assay [1] was “inactive”. Turning to `CCC(C(=O)O)c1ccc(N2Cc3ccccc3C2=O)cc1` (stereo not given), the Potency result in [7], in assay [9], in [11], in [10] and in [12] was “inactive” throughout. Besides, the call in [13], in assay [14], in assay [8], in assay [15], in assay [16] and in assay [17] was inactive. For the same compound, in assay [18], the outcome was inactive. For the compound `Cc1cc(Nc2ccc(NC(=O)c3ccc(Nc4ccnc5ccccc45)cc3)cc2)nc(N)n1`, the Potency entry in [1] is “inactive”. For the compound `CC1(C)CC(=O)C2=C(C1)NC(=S)NC2c1cccc(O)c1` (stereo not given), the Potency in assay [1] was 5.8 µM (active).

Consider `CC(C)(C)c1ccc(S(=O)(=O)NCc2ccc(C(=O)Nc3cccnc3)cc2)cc1`, for which, in assay [1], the Potency is 1.16 µM (active).
